Our source for the growth values is PubChem BioAssay (NCI).

Each structure is given as a SMILES string. Compounds without any hit were thinned out: in the full panel of roughly 83,000, 20% have a hit.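 In brief: 96-well plates, 48 h treatment, single concentration, percent growth endpoint.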 Values without a mark were called inactive. Calls of active or inactive are those of the source. How the source made its calls: active means growth percent below 10; inactive means the rest.

The subject of the first assay is PC-3 prostate. As to the kind of experiment: NCI-60 one-dose screen, 48 h (100 = growth as untreated, 0 = no growth, -100 = all killed). The note with it: 10 µM unless noted.
As to `C=CCn1c(SCC(=O)Nc2ccc(C(=O)/C=C/c3ccc(Cl)cc3)cc2)nnc1-c1c[nH]c2ccccc12`, the growth was 58.4%.
Consider `O=C(NNc1nc2cc(F)c(F)cc2n2c(CN3CC4CNCC4C3)ccc12)c1cnccn1` (stereo unspecified), for which the growth is 22%.
With `COc1ccc2c(c1)c(CC(=O)[Se]CC#N)c(C)n2C(=O)c1ccc(Cl)cc1`, the growth is 8.19% (active).
Consider `O=C(NNc1nc2cc(F)ccc2n2c(CN3CCC(O)C3)ccc12)c1cnccn1` (stereo unspecified), for which the growth was 25.2%.
`COc1ccc(COc2ccc(/C=C3\C(=O)Nc4ccccc43)cc2OC)cc1`: the growth was 95.8%.
Still for that read-out and setting: the value for `O=C(NNc1nc2cc(F)ccc2n2c(CO)ccc12)c1cnccn1` was 23.6%; that for `N#Cc1cn(Cc2ccc(Cl)cc2Cl)c(C(=O)c2ccc(Br)cc2)c1N` was 86.9%; that for `O=C(CN1CCN(c2cc(=O)n(-c3ccccc3)c3ccccc23)CC1)Nc1nc(-c2ccccc2)cs1` was 32.5%.
Still for that read-out and setting: for `COc1ccc(CCOc2cc3c(cc2OC)CCN(C(=O)NCc2cocn2)C3c2ccc(C)cc2C)cc1` (stereo unspecified) the value was 20.1%; for `COc1ccc(Oc2ccc(/C=N/NC(=O)CSc3nc4ccccc4c(=O)n3-c3ccc(Cl)cc3)cc2)cc1`, 63.7%; for `N#Cc1cccc(CN2CCC3=C(C2)C(=O)N(Cc2ccc(Cl)cc2)C2=NCCCN23)c1`, 24%.
Turning to `O=C(NNc1nc2cc(F)ccc2n2c(CN3CC4CNCC4C3)ccc12)c1cnccn1` (stereo unspecified), the growth was 27.2%.
As to `CCOc1ccccc1NC1=C(Cl)C(=O)c2nc(C)ccc2C1=O`, the growth was 4.34% (active).
With `CCCCCc1ccc(S(=O)(=O)Nc2cccc(-c3csc(NC(=O)CCCCCN4CCN(CCO)CC4)n3)c2)cc1`, the growth was 68.1%.
Same read-out and setting: the value for `CCOc1ccc(NC2=C(Cl)C(=O)c3nc(C)ccc3C2=O)cc1` was 10.4%.
On the same count and under the same terms, for `COc1cc(/C=C2\C(=O)Nc3ccccc32)ccc1OCc1ccc(Cl)cc1` the value was 94.8%.
Regarding `COc1cc(-c2nc(SCCC(C)C)nc(NNC(=O)c3ccncc3)c2C#N)cc(OC)c1OC`, the growth was 78.6%.
`O=C(NNc1nc2cc(F)cc(F)c2n2cccc12)c1cnccn1`: the growth is 24.1%.
The same measure, in the same setting: for `O=C(CCn1cc[n+](CC(=O)c2ccc(-c3ccccc3)cc2)c1)Nc1cccc2cccnc12` the value was 55.9%; for `COc1c(N2CC3CCCNC3C2)c(F)cc2c(=O)c(C(=O)N/N=C/c3ccc4c(c3)OCO4)cn(C3CC3)c12` (stereo unspecified), 60.1%; for `COc1ccc(/C=C(/C)c2ccc3ccc(OC)cc3[o+]2)c(O)c1`, 41.7%.
With `CN(C)CCNC(=O)c1ccc(-c2nc3ccc4[nH]ncc4c3c3c2CCC3)cc1`, the growth was 3.49% (active).
Same read-out and setting: the value for `COc1ccccc1NC1=C(Cl)C(=O)c2nc(C)ccc2C1=O` was 27.4%; that for `CCNC(=O)N1CCc2cc(OC)c(OCCc3ccc(OC)cc3)cc2C1c1ccc(Cl)cc1C` (stereo unspecified) was 26.1%.
For `Cc1cc2nc(C(Cl)Cl)nc(-c3cccs3)n2n1`, the growth was 11.2%.
Same read-out and setting: the value for `CN(C)CCNC(=O)c1ccc(-c2nc3ccc4[nH]ncc4c3c3c2COCC3)cc1` was 0.378% (active); that for `CN1CCN(Cc2ccc(NC(=O)c3cncc(C#Cc4cnc5ccc(OCC(C)(C)O)nn45)c3)cc2C(F)(F)F)CC1` was 2.2% (active); that for `Nc1ncc(-c2ccc3ncnc(Nc4cccc(Cl)c4F)c3c2)cn1` was 61%.
With `COc1ccc(/C=C/C(=O)c2cccc(NC(=O)CSc3nc4ccccc4c(=O)n3-c3ccccc3)c2)cc1OC`, the growth was 97%.
The same measure, in the same setting: for `O=C(NNc1nc2cc(F)ccc2n2c(CN3CCCC3)ccc12)c1cnccn1` the value was 21.4%; for `CC/C(=C/c1c(O)cccc1OC)c1ccc2c(OC)cccc2[o+]1`, 95.3%; for `CS(=O)(=O)Nc1cc(-c2ccc3ncc(C#N)c(NCc4ccccc4F)c3c2)cnc1Cl`, 6.54% (active).
For `COc1ccccc1-n1cc(C#N)c(N)c1C(=O)c1ccc(Cl)cc1`, the growth was 58%.
Same read-out and setting: the value for `N=c1c2cc(-c3ccccc3)oc2ncn1/N=C/c1ccc(Cl)cc1` was 82.2%; that for `C=CCn1c(SCC(=O)Nc2ccc(C(=O)/C=C/c3cc(OC)c(OC)c(OC)c3)cc2)nnc1-c1c[nH]c2ccccc12` was 40.6%; that for `COC(=O)C[Se]C(=O)Cc1c(C)n(C(=O)c2ccc(Cl)cc2)c2ccc(OC)cc12` was 72.7%.
Still for that read-out and setting: the value for `COc1ccc(NC2=C(Cl)C(=O)c3nc(C)ccc3C2=O)cc1OC` was 70.6%; that for `NC(N)=Nc1ccc(Oc2cccc(NC(N)=Nc3ccc(I)cc3F)c2)cc1` was 27.5%.

A further assay deals with SK-MEL-5 melanoma. The description is as above. The conditions noted are these: 10 µM unless noted.
With `C=CCn1c(SCC(=O)Nc2ccc(C(=O)/C=C/c3ccc(Cl)cc3)cc2)nnc1-c1c[nH]c2ccccc12`, the growth was 42.9%.
Same read-out and setting: for `O=C(NNc1nc2cc(F)c(F)cc2n2c(CN3CC4CNCC4C3)ccc12)c1cnccn1` (stereo unspecified) the value was 0.703% (active).
The same measure, in the same setting: for `COc1ccc2c(c1)c(CC(=O)[Se]CC#N)c(C)n2C(=O)c1ccc(Cl)cc1` the value was -6.8% (active).
The same measure, in the same setting: for `O=C(NNc1nc2cc(F)ccc2n2c(CN3CCC(O)C3)ccc12)c1cnccn1` (stereo unspecified) the value was 4.28% (active).
As for `COc1ccc(COc2ccc(/C=C3\C(=O)Nc4ccccc43)cc2OC)cc1`, the growth was 108%.
Still for that read-out and setting: the value for `O=C(NNc1nc2cc(F)ccc2n2c(CO)ccc12)c1cnccn1` was 6.38% (active).
For the molecule `N#Cc1cn(Cc2ccc(Cl)cc2Cl)c(C(=O)c2ccc(Br)cc2)c1N`, the growth was 97.5%.
As to `O=C(CN1CCN(c2cc(=O)n(-c3ccccc3)c3ccccc23)CC1)Nc1nc(-c2ccccc2)cs1`, the growth was 5.29% (active).
On to `COc1ccc(CCOc2cc3c(cc2OC)CCN(C(=O)NCc2cocn2)C3c2ccc(C)cc2C)cc1` (stereo unspecified), for which the growth was -43.2% (active).
As for `COc1ccc(Oc2ccc(/C=N/NC(=O)CSc3nc4ccccc4c(=O)n3-c3ccc(Cl)cc3)cc2)cc1`, the growth was 78%.
Same read-out and setting: the value for `N#Cc1cccc(CN2CCC3=C(C2)C(=O)N(Cc2ccc(Cl)cc2)C2=NCCCN23)c1` was 8.1% (active).
Turning to `O=C(NNc1nc2cc(F)ccc2n2c(CN3CC4CNCC4C3)ccc12)c1cnccn1` (stereo unspecified), the growth was 11.2%.
Still for that read-out and setting: the value for `CCOc1ccccc1NC1=C(Cl)C(=O)c2nc(C)ccc2C1=O` was -97.8% (active); that for `CCCCCc1ccc(S(=O)(=O)Nc2cccc(-c3csc(NC(=O)CCCCCN4CCN(CCO)CC4)n3)c2)cc1` was 66.1%; that for `CCOc1ccc(NC2=C(Cl)C(=O)c3nc(C)ccc3C2=O)cc1` was -98.6% (active).
As for `COc1cc(/C=C2\C(=O)Nc3ccccc32)ccc1OCc1ccc(Cl)cc1`, the growth is 103%.
`COc1cc(-c2nc(SCCC(C)C)nc(NNC(=O)c3ccncc3)c2C#N)cc(OC)c1OC`: the growth is 84.4%.
As to `O=C(NNc1nc2cc(F)cc(F)c2n2cccc12)c1cnccn1`, the growth is 14.2%.
On the same count and under the same terms, for `O=C(CCn1cc[n+](CC(=O)c2ccc(-c3ccccc3)cc2)c1)Nc1cccc2cccnc12` the value was 81.1%; for `COc1c(N2CC3CCCNC3C2)c(F)cc2c(=O)c(C(=O)N/N=C/c3ccc4c(c3)OCO4)cn(C3CC3)c12` (stereo unspecified), 22.8%.
On the same count and under the same terms, the value for `COc1ccc(/C=C(/C)c2ccc3ccc(OC)cc3[o+]2)c(O)c1` was 61.6%.
The same measure, in the same setting: the value for `CN(C)CCNC(=O)c1ccc(-c2nc3ccc4[nH]ncc4c3c3c2CCC3)cc1` was 7.44% (active); that for `COc1ccccc1NC1=C(Cl)C(=O)c2nc(C)ccc2C1=O` was -93.3% (active); that for `CCNC(=O)N1CCc2cc(OC)c(OCCc3ccc(OC)cc3)cc2C1c1ccc(Cl)cc1C` (stereo unspecified) was -10.8% (active).
For `Cc1cc2nc(C(Cl)Cl)nc(-c3cccs3)n2n1`, the growth is 83.9%.
Still for that read-out and setting: for `CN(C)CCNC(=O)c1ccc(-c2nc3ccc4[nH]ncc4c3c3c2COCC3)cc1` the value was 3.57% (active); for `CN1CCN(Cc2ccc(NC(=O)c3cncc(C#Cc4cnc5ccc(OCC(C)(C)O)nn45)c3)cc2C(F)(F)F)CC1`, -91.8% (active).
On the same count and under the same terms, for `Nc1ncc(-c2ccc3ncnc(Nc4cccc(Cl)c4F)c3c2)cn1` the value was 63.6%; for `COc1ccc(/C=C/C(=O)c2cccc(NC(=O)CSc3nc4ccccc4c(=O)n3-c3ccccc3)c2)cc1OC`, 99%.
Consider `O=C(NNc1nc2cc(F)ccc2n2c(CN3CCCC3)ccc12)c1cnccn1`, for which the growth was 22.3%.
`CC/C(=C/c1c(O)cccc1OC)c1ccc2c(OC)cccc2[o+]1`: the growth was 104%.
The same measure, in the same setting: the value for `CS(=O)(=O)Nc1cc(-c2ccc3ncc(C#N)c(NCc4ccccc4F)c3c2)cnc1Cl` was -93.6% (active); that for `COc1ccccc1-n1cc(C#N)c(N)c1C(=O)c1ccc(Cl)cc1` was 60.1%; that for `N=c1c2cc(-c3ccccc3)oc2ncn1/N=C/c1ccc(Cl)cc1` was 91.2%.
On to `C=CCn1c(SCC(=O)Nc2ccc(C(=O)/C=C/c3cc(OC)c(OC)c(OC)c3)cc2)nnc1-c1c[nH]c2ccccc12`, for which the growth was 25.2%.
The same measure, in the same setting: the value for `COC(=O)C[Se]C(=O)Cc1c(C)n(C(=O)c2ccc(Cl)cc2)c2ccc(OC)cc12` was 44.9%.
As to `COc1ccc(NC2=C(Cl)C(=O)c3nc(C)ccc3C2=O)cc1OC`, the growth is 86.6%.
Regarding `NC(N)=Nc1ccc(Oc2cccc(NC(N)=Nc3ccc(I)cc3F)c2)cc1`, the growth is 74%.
